Test results from PubChem BioAssay (NCATS).
Results filed as inconclusive are left out. A number with no mark means an inactive call. The call rests on the fitted dose curve; in most records, active means well fitted curve in the direction sought with a large enough effect in the signal ratio, with a control signal flat (not every such curve was filed as active); inconclusive means small, poorly fitted or top-dose-only effect, or effect the other way, or a change in a side signal; inactive means no such curve, though single readings can be large or run the other way; the % refers to the signal ratio.

target: Tyrosine-protein phosphatase non-receptor type substrate 1 (Homo sapiens) + Leukocyte surface antigen CD47 (Homo sapiens) (UniProt P78324+Q08722); assay: CD47-SIRPalpha protein protein interaction - LANCE assay qHTS validation (AID 1347057); conditions: Recombinant CD47-His / biotin-SIRPalpha, TR-FRET ratio; series mostly up to 38.3 µM; activity change, negative = inhibition: at the top concentration; further: 0% is about no effect
Sequence (P78324 whole entry, looked up): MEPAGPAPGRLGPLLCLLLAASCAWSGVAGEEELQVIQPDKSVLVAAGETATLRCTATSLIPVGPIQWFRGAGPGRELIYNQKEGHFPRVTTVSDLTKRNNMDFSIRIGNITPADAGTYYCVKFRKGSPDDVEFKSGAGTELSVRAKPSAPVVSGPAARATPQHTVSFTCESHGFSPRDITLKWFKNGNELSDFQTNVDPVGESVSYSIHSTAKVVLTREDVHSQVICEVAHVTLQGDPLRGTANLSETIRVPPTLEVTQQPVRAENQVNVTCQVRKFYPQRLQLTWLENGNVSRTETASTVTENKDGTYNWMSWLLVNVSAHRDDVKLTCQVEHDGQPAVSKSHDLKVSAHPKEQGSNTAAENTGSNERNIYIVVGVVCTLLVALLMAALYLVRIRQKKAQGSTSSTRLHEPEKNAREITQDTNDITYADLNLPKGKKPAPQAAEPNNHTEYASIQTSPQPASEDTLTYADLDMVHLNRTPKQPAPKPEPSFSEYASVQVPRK
Sequence (Q08722 whole entry, looked up): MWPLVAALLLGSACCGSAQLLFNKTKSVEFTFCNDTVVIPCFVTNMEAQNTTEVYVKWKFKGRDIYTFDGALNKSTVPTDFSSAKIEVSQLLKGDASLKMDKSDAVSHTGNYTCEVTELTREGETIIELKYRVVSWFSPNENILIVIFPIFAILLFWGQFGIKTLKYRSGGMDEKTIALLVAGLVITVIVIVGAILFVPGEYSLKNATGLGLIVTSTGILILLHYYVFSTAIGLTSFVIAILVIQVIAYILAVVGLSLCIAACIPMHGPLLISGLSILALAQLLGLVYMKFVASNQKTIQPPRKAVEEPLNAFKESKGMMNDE
Description: SIRPalpha is a myeloid cell expressed immunomodulatory receptor that binds the tumor expressed immune checkpoint CD47. Therapeutic disruption of this interaction leads to immune-mediated tumor rejection. This assay was used to quantitate CD47-SIRPalpha binding biochemically and evaluate chemical libraries for novel CD47-SIRPalpha inhibitors. To recapitulate the biological interaction of CD47 and SIRPalpha, we designed expression constructs to produce their recombinant, soluble, extracellular interaction domains. CD47 was produced with an N-terminal 6His tag. SIRPalpha was produced with an N-terminal Avi-Tag for site-specific biotin incorporation. The CD47-SIRPalpha interaction was measured by TR-FRET using affinity tag linked reagents (anti-6His-Eu donor and streptavidin-APC acceptor). SIRPalpha without biotin incorporation was used as a positive control inhibitor.
PROTOCOL TABLE (as described by Miller, T. et al. 2019)
SEQUENCE No. (e.g., 1, 2, 3, etc.); […] (e.g., Cells, Incubation, Reagent, etc.); VALUE and DESCRIPTION.
1a. Reagent. 3 uL CD47-His (12.5 nM) and Anti-His Eu Donor reagent (3 nM) added to respective wells in Assay buffer; white/solid bottom high base, med bind 1536-well plates (Greiner 789075)
1b. Reagent. 2 uL Assay buffer negative control for background fluorescence
2. Reagent. 23 nL library compounds (7-pt, 1:4 intraplate titration series) or DMSO control transferred by Pin Tool
3. Centrifuge. Centrifuge plate for 30 s at 1000 RPM
4. Incubation.#Incubate reagents at room temperature for 30 min, protected from light
5. Reagent. 2 uL SIRPalpha-biotin (100 nM) in Assay buffer
6. Incubation.#Incubate reagents at room temperature for 30 min, protected from light
7. Reagent. 1 uL SAV-APC (26 nM) acceptor reagent added to respective wells
8. Centrifuge. Centrifuge plate for 30 s at 1000 RPM
9. Incubation. Incubate reagents at room temperature for 30 min, protected from light
10. Detector. Measure Top TR-FRET on EnVision (Eu/APC filter set); calculate ratio Ch1/Ch2
1. Assay buffer composition.#Phosphate buffered saline (PBS; 10 mM Phosphate, 137 mM NaCl, and 2.7 mM KCl; pH 7.4), 0.05% IGEPAL CA-630
2. 23nL of […] library compounds (7 plates) or DMSO vehicle control transferred to 9 Greiner white/solid bottom high base, TC plates in 7 interplate 1:5 titrations (see Yasgar, A. et al. 2008) with Pintool. Two of the 9 plates are DMSO-only in compound field at beginning and end of compound library-treated plates.
10. Detector settings#Mirror = LANCE/DELFIA Dual Enh; Ex. Filter = UV2[TRF] 320; Em. Filter = APC 665; 2nd Em. Filter = Europium 615; Measurement h = 6.5; Ex. light (%) = 100; Delay = 60 us; Window t = 100 us; No. Seq. windows = 1; Time between flashes = 2000us; No. of flashes = 100; No. of flashes for 2nd detector = 100; Calculation: "Ratio Ch1/Ch2"

Row | Structure (SMILES) | activity change, negative = inhibition [%]
1 | Cc1ccc(Cl)c(Nc2ccccc2C(=O)O)c1Cl | 0.522
2 | CN=C(NC#N)NCCSCc1nc[nH]c1C | -0.308
3 | Cc1nnc(SCC2=C(C(=O)O)N3C(=O)[C@@H](NC(=O)Cn4cnnn4)[C@H]3SC2)s1 | 1.84
4 | COC(=O)C1=C(C)NC(C)=C(C(=O)OCCN(C)Cc2ccccc2)C1c1cccc([N+](=O)[O-])c1 (stereo not given) | 2.3
5 | NS(=O)(=O)c1cc2c(cc1Cl)NC(C1CC3C=CC1C3)NS2(=O)=O (stereo not given) | -1.29
6 | CN(C)CCOC(=O)COc1ccc(Cl)cc1 | 2.91
7 | CN(C)CCN(Cc1cccs1)c1ccccn1 | -3.99
8 | NCCCNCCSP(=O)(O)O | -0.165
9 | CN(C)CC/C=C1\c2ccccc2COc2ccccc21 | 2.58
10 | COCCc1ccc(OCC(O)CNC(C)C)cc1 (stereo not given) | 0.198
11 | O=C1CC2(CCCC2)CC(=O)N1CCCCN1CCN(c2ncccn2)CC1 | 1.23
12 | COc1cc2c(cc1OC)-c1cc(=Nc3c(C)cc(C)cc3C)n(C)c(=O)n1CC2 | 0.176
13 | Cc1ccc(=O)n(-c2ccccc2)c1 | 0.896
14 | CC(=O)OCC1=C(C(=O)O)N2C(=O)[C@@H](NC(=O)Cc3cccs3)[C@H]2SC1 | 2.54
15 | Cc1nc2c([nH]1)c(=O)n(C)c(=O)n2Cc1ccco1 | 1.58
16 | C[C@@H](O)[C@H]1C(=O)N2C(C(=O)O)=C(SCCN=CN)C[C@H]12 | 3.25
17 | CCN1CCc2nc(N)oc2CC1 | 1.43
18 | Cc1cccc(C)c1NC(=O)C(C)N (stereo not given) | 0.692
19 | CCCCNC(=O)NS(=O)(=O)c1ccc(C)cc1 | 1.14
20 | C[C@]12CCC(=O)C=C1CC[C@@H]1[C@@H]2CC[C@@]2(C)[C@H]1CC[C@]2(O)C(=O)CO | 0.308

Row | Structure (SMILES) | activity change, negative = inhibition [%]
21 | CC(C)[N+](C)(CCOC(=O)C1c2ccccc2Oc2ccccc21)C(C)C | 1.23
22 | CC(=O)OC(C)C[N+](C)(C)C (stereo not given) | 0.998
23 | CN(C(=O)CCCOc1ccc2[nH]c(=O)ccc2c1)C1CCCCC1 | -0.44
24 | Brc1c(NC2=NCCN2)ccc2nccnc12 | 1.76
25 | OCCN1CCN(CC/C=C2/c3ccccc3Sc3ccc(C(F)(F)F)cc32)CC1 | 1.19
26 | COc1cc(C(=O)OCCCN2CCCN(CCCOC(=O)c3cc(OC)c(OC)c(OC)c3)CC2)cc(OC)c1OC | -2.01
27 | O=C(CCCN1CCC(O)(c2cccc(C(F)(F)F)c2)CC1)c1ccc(F)cc1 | 0.835
28 | Cc1ccc(/C(=C\CN2CCCC2)c2ccccn2)cc1 | 1.25
29 | CCCN(CCC)C(=O)C(CCC(=O)O)NC(=O)c1ccccc1 (stereo not given) | 0.659
30 | Nc1ncn([C@@H]2O[C@H](CO)[C@@H](O)[C@H]2O)c(=O)n1 | 2.91
31 | OCCN1CCN(CCCN2c3ccccc3C=Cc3ccccc32)CC1 | 0.132
32 | COC(=O)[C@@H](N)Cc1ccc(O)c(O)c1 | 2.02
33 | Cc1scc2c1N(C(=O)CN1CCN(C)CC1)c1ccccc1NC2=O | 3.97
34 | Cc1ccc(S(=O)(=O)NC(=O)NN2CCCCCC2)cc1 | 1.89
35 | C[C@]12CC[C@@H]3c4ccc(O)cc4C[C@@H](CCCCCCCCCS(=O)CCCC(F)(F)C(F)(F)F)[C@H]3[C@@H]1CC[C@@H]2O (stereo not given in full) | 0.409
36 | CC(C)(C)NCC(O)c1cc(O)cc(O)c1 (stereo not given) | 1.8
37 | COc1ccc2c(c1OC)C(=O)O[C@@H]2[C@H]1c2c(cc3c(c2OC)OCO3)CCN1C | 1.28
38 | CSc1ccc(C(=O)c2[nH]c(=O)[nH]c2C)cc1 | 0.412
39 | CCCOc1ccccc1-c1nc2n[nH]nc2c(=O)[nH]1 | 0.407
40 | CCn1nc(C(=O)O)c(=O)c2cc3c(cc21)OCO3 | -0.468
